# Source: article PMC7862700, “An all-to-all approach to the identification of sequence-specific readers for epigenetic DNA modifications on cytosine”
# How the values were obtained:
# Experiment in all cases: DAPPL (digital affinity profiling via proximity ligation, sequencing); 10 mM Tris-HCl pH 7.5, 50 mM NaCl, 1 mM DTT, 4% glycerol, room temperature, 30 min; GST-TFs on glutathione beads, 16-mer random dsDNA library, 0.1% formaldehyde crosslink after washing; high values mean tight binding
# FLI1 = molecular target: T1, FLI1 (Homo sapiens, UniProt Q01543 1-452); settings: protein: recombinant; tags: N-terminal GST; dsDNA, one strand shown
# T1 sequence: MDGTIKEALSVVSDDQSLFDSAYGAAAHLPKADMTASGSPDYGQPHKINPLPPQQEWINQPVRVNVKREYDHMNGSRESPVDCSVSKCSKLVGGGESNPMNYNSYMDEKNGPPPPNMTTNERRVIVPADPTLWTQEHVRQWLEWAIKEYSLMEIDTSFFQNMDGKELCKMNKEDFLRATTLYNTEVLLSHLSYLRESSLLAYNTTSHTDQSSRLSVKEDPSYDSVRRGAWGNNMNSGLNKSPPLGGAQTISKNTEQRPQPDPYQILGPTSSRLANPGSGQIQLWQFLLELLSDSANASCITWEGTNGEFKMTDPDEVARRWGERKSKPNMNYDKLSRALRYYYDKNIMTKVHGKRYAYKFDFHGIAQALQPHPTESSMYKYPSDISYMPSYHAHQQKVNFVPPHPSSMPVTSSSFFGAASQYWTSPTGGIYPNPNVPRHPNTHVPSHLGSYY
# Method in brief: (§1)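 Human transcription factors fused to GST were expressed in yeast, captured on glutathione beads, given DNA barcodes and pooled with a GST-only negative control. Pools were incubated with 200 nmole of a 16-mer random double-stranded DNA library in Tris/NaCl/DTT/glycerol buffer at room temperature for 30 min. They were then washed, crosslinked with 0.1% formaldehyde, proximity-ligated (BsaI/T4 ligase, 1 h, 37 °C), PCR-amplified and sequenced on an Illumina NextSeq500. Binding signal is each 6-mer's read frequency for a factor divided by its frequency for the GST control.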
# ELK1 = molecular target: T2, ELK1 (Homo sapiens, UniProt P19419 1-428); settings: protein: recombinant; tags: N-terminal GST; dsDNA, one strand shown
# T2 sequence: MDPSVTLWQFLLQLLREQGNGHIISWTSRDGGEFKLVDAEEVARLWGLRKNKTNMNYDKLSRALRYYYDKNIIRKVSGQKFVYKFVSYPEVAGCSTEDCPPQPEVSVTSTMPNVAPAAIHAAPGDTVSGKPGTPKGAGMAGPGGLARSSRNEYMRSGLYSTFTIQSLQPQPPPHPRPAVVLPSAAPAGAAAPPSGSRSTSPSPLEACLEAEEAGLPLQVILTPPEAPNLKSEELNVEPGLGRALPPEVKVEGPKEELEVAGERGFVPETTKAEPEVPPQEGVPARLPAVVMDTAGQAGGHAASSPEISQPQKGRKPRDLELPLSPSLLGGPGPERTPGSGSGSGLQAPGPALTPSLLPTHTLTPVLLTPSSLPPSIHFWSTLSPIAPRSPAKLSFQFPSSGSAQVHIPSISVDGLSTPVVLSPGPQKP
# Method in brief: as §1
# GABPA = molecular target: T3, GABPA (Homo sapiens, UniProt Q06546 1-454); settings: protein: recombinant; tags: N-terminal GST; dsDNA, one strand shown
# T3 sequence: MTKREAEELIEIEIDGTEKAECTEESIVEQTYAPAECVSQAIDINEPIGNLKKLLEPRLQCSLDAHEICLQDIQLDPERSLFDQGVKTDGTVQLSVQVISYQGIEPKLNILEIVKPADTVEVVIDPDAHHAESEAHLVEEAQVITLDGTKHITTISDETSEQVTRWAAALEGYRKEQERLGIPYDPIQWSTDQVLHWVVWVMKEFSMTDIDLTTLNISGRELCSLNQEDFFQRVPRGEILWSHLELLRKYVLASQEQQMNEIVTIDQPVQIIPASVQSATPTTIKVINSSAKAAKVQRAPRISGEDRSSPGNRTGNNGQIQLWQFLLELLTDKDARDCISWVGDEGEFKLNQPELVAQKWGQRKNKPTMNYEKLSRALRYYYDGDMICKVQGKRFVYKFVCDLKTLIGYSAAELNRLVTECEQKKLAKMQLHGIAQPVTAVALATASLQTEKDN
# Method in brief: as §1
# ERG = molecular target: T4, ERG (Homo sapiens, UniProt P11308 1-479); settings: protein: recombinant; tags: N-terminal GST; dsDNA, one strand shown
# T4 sequence: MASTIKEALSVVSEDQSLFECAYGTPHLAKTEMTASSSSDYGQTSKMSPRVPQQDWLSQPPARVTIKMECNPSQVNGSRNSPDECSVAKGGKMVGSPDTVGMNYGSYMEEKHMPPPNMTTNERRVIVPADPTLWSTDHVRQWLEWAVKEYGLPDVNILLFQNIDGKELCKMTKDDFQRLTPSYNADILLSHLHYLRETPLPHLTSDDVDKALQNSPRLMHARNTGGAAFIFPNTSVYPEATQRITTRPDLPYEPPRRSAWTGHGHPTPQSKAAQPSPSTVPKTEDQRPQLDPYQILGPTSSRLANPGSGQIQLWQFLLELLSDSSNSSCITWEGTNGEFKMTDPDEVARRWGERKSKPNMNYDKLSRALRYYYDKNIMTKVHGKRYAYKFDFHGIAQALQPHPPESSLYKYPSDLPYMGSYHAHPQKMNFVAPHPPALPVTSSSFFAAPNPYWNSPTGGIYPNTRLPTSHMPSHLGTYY
# Method in brief: as §1
# ELF1 = ELF1 (Homo sapiens, UniProt P32519 1-619); settings: protein: recombinant; tags: N-terminal GST; dsDNA, one strand shown
# Method in brief: as §1
# EHF = molecular target: T5, EHF (Homo sapiens, UniProt Q9NZC4 1-300); settings: protein: recombinant; tags: N-terminal GST; dsDNA, one strand shown
# T5 sequence: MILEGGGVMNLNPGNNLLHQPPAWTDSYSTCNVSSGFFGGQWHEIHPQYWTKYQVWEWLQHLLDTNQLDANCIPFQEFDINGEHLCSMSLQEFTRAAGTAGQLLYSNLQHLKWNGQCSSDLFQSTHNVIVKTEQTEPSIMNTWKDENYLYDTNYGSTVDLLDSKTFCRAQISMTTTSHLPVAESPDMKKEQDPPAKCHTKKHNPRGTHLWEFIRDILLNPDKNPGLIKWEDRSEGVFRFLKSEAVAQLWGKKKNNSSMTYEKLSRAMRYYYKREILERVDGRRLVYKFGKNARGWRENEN
# Method in brief: as §1
# SPI1 = SPI1 (Homo sapiens, UniProt P17947 1-270); settings: protein: recombinant; tags: N-terminal GST; dsDNA, one strand shown
# Method in brief: as §1
# SPIB = SPIB (Homo sapiens, UniProt Q01892 1-262); settings: protein: recombinant; tags: N-terminal GST; dsDNA, one strand shown
# Method in brief: as §1
# ELK3 = molecular target: T6, ELK3 (Homo sapiens, UniProt P41970 1-407); settings: protein: recombinant; tags: N-terminal GST; dsDNA, one strand shown
# T6 sequence: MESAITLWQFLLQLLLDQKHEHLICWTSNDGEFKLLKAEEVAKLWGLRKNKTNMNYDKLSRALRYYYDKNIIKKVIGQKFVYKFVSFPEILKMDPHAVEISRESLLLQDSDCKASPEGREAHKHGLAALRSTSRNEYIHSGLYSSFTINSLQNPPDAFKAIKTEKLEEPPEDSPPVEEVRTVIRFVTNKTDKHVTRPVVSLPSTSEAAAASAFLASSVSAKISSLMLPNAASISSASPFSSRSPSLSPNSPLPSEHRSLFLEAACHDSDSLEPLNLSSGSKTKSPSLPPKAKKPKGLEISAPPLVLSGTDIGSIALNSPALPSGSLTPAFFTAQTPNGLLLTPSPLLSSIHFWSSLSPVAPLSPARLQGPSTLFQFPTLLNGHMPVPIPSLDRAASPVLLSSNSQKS
# Method in brief: as §1
# FEV = molecular target: T7, FEV (Homo sapiens, UniProt Q99581 1-238); settings: protein: recombinant; tags: N-terminal GST; dsDNA, one strand shown
# T7 sequence: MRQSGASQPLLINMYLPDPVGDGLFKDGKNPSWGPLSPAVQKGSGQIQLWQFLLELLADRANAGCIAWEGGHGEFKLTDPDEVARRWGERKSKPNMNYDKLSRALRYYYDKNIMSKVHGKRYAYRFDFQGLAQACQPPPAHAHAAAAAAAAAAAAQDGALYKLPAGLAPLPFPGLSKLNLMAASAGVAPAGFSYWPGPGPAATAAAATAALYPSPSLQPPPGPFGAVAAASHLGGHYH
# Method in brief: as §1
# ETV5 = ETV5 (Homo sapiens, UniProt P41161 1-510); settings: protein: recombinant; tags: N-terminal GST; dsDNA, one strand shown
# Method in brief: as §1
# HSF1 = HSF1 (Homo sapiens, UniProt Q00613 1-529); settings: protein: recombinant; tags: N-terminal GST; chain copies: 3; dsDNA, one strand shown
# Method in brief: as §1
# SPIC = molecular target: T8, SPIC (Homo sapiens, UniProt Q8N5J4 1-248); settings: protein: recombinant; tags: N-terminal GST; dsDNA, one strand shown
# T8 sequence: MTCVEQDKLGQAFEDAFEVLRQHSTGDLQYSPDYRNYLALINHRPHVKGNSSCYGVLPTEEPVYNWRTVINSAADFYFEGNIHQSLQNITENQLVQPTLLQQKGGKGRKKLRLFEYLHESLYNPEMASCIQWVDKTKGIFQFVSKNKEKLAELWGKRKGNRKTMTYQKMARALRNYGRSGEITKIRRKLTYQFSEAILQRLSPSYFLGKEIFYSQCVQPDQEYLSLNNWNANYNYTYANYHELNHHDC
# Method in brief: as §1
# ELF4 = ELF4 (Homo sapiens, UniProt Q99607 1-663); settings: protein: recombinant; tags: N-terminal GST; dsDNA, one strand shown
# Method in brief: as §1
# ELK4 = molecular target: T9, ELK4 (Homo sapiens, UniProt P28324-2 1-405); settings: protein: recombinant; tags: N-terminal GST; dsDNA, one strand shown
# T9 sequence: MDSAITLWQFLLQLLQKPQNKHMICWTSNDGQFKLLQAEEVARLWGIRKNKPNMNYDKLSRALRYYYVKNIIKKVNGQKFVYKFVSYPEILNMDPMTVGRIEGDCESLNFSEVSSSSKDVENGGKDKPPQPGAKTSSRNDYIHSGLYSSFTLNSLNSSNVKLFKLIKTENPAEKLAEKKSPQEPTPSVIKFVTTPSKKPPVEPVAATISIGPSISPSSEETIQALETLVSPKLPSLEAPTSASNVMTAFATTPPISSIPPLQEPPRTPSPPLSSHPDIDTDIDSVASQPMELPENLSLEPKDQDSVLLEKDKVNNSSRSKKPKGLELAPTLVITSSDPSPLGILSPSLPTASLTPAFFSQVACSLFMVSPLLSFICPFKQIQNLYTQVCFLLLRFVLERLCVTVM
# Method in brief: as §1
# ETV2 = molecular target: T10, ETV2 (Homo sapiens, UniProt O00321 1-342); settings: protein: recombinant; tags: N-terminal GST; dsDNA, one strand shown
# T10 sequence: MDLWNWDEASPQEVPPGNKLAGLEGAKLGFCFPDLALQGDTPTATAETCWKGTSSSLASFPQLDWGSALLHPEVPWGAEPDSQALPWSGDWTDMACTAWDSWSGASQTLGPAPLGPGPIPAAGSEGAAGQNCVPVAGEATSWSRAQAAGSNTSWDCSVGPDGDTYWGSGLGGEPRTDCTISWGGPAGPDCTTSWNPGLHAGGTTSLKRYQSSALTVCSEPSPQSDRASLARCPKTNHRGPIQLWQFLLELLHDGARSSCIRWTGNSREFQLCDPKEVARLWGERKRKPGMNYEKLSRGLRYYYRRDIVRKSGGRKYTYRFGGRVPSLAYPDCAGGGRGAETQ
# Method in brief: as §1
# ELF3 = molecular target: T11, ELF3 (Homo sapiens, UniProt P78545 1-371); settings: protein: recombinant; tags: N-terminal GST; dsDNA, one strand shown
# T11 sequence: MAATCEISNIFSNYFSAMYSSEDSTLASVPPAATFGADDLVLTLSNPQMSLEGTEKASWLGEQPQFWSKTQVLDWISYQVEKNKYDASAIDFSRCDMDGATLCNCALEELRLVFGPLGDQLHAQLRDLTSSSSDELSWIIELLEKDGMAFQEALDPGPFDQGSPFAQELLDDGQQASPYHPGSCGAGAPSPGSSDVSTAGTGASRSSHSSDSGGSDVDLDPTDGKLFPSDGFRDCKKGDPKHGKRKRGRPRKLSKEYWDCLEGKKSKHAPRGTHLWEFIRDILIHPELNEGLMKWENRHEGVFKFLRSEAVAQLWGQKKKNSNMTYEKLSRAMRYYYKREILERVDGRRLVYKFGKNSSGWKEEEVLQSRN
# Method in brief: as §1
# CRX = CRX (Homo sapiens, UniProt O43186 1-299); settings: protein: recombinant; tags: N-terminal GST; dsDNA, one strand shown
# Method in brief: as §1
# ETV1 = ETV1 (Homo sapiens, UniProt P50549 1-477); settings: protein: recombinant; tags: N-terminal GST; dsDNA, one strand shown
# Method in brief: as §1
# Chain of ELF4 (Q99607 whole entry): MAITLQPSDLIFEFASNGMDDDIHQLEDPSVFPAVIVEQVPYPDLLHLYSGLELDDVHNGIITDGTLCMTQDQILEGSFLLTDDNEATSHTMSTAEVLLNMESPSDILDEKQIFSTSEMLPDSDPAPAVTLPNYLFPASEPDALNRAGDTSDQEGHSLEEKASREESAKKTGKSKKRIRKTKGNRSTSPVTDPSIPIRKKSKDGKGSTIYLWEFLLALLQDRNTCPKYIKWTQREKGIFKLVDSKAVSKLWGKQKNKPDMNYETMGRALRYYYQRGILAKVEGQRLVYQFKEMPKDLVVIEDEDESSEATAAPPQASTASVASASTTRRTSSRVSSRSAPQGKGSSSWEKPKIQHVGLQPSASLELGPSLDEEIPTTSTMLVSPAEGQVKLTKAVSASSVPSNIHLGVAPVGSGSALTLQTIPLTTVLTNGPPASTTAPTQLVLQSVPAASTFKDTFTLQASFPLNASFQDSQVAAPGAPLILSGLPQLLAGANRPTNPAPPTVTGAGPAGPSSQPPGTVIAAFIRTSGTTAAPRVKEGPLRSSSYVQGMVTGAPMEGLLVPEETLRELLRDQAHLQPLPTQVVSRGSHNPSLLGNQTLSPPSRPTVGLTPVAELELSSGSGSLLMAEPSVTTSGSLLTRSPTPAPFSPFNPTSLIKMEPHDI
# Chain of ETV1 (P50549 whole entry): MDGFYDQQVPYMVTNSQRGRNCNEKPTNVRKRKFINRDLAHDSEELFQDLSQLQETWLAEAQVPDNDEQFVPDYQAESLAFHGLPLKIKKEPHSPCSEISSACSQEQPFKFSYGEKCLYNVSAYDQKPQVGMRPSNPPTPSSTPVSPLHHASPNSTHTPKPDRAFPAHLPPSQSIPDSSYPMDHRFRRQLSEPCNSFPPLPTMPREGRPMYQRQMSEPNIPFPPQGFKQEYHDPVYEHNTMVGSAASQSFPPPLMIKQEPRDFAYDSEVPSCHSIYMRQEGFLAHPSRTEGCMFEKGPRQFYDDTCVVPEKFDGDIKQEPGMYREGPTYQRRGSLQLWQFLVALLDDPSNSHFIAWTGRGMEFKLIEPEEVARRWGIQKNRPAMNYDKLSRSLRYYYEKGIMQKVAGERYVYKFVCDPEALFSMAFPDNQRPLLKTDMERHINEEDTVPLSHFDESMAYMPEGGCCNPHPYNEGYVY
# Chain of ETV5 (P41161 whole entry): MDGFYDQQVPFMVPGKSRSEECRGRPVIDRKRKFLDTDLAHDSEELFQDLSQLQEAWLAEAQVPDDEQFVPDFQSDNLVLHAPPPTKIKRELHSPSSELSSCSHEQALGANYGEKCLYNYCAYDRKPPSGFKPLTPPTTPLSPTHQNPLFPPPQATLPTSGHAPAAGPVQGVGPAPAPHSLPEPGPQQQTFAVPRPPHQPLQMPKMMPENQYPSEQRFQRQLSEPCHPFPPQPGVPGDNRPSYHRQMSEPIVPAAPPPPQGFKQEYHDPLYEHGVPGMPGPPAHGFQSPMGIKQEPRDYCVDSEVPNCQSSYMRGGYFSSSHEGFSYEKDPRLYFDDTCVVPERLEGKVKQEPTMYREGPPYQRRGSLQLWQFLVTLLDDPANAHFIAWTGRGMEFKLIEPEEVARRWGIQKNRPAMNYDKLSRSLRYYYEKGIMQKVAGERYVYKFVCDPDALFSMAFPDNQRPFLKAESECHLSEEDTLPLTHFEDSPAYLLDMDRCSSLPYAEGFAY
# Chain of HSF1 (Q00613 whole entry): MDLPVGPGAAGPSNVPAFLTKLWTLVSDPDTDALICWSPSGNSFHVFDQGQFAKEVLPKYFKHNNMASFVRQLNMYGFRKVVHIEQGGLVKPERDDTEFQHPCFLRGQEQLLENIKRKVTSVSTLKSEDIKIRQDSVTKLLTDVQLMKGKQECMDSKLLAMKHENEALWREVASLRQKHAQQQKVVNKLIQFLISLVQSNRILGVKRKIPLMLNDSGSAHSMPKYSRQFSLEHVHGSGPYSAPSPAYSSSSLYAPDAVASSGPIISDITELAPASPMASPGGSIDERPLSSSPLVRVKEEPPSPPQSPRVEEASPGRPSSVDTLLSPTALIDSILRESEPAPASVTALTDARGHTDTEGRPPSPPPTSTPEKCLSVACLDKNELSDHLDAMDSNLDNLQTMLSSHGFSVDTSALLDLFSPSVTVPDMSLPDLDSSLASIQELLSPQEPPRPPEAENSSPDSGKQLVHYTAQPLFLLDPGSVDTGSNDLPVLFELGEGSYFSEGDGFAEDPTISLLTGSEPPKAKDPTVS
# Chain of CRX (O43186 whole entry): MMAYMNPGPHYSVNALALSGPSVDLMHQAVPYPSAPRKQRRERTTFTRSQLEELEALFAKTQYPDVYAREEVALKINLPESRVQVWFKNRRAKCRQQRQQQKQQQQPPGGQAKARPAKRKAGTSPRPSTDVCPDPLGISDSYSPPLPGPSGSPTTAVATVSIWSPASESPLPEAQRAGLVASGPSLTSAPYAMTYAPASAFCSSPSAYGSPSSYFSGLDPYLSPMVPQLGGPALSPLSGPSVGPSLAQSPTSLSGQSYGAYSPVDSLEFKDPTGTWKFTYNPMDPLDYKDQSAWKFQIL
# Chain of ELF1 (P32519 whole entry): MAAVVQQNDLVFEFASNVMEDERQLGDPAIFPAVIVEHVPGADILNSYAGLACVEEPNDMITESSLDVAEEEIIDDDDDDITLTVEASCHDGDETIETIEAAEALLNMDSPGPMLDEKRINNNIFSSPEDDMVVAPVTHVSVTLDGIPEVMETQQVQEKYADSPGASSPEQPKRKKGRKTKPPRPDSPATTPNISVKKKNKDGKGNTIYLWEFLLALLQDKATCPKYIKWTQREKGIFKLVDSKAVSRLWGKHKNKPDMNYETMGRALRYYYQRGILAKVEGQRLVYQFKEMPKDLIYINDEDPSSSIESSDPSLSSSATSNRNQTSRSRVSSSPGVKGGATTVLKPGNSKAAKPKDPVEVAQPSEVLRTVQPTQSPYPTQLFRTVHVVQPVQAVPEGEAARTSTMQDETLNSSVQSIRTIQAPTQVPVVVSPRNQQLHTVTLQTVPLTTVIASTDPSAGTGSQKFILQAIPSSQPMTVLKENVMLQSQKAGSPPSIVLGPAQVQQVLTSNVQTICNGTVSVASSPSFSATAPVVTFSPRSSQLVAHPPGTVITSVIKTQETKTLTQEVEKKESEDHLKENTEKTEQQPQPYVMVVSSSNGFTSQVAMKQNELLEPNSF
# Chain of SPIB (Q01892 whole entry): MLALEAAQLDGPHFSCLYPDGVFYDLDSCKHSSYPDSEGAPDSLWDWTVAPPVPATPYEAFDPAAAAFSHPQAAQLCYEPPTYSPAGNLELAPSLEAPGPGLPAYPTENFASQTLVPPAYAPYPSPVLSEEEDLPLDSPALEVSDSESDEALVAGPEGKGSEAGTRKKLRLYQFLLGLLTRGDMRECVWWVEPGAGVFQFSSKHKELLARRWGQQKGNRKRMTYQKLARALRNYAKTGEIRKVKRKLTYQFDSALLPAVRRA
sequence,measurement,setting,value
CGTATA,binding signal,FLI1,"1.12 fold enrichment (6-mer frequency, TF over GST control)"
same,binding signal,ELK1,"1.23 fold enrichment (6-mer frequency, TF over GST control)"
same,binding signal,GABPA,"1.17 fold enrichment (6-mer frequency, TF over GST control)"
same,binding signal,ERG,"1.11 fold enrichment (6-mer frequency, TF over GST control)"
same,binding signal,ELF1,"1.11 fold enrichment (6-mer frequency, TF over GST control)"
same,binding signal,EHF,"1.09 fold enrichment (6-mer frequency, TF over GST control)"
same,binding signal,SPI1,"1.13 fold enrichment (6-mer frequency, TF over GST control)"
same,binding signal,SPIB,"1.25 fold enrichment (6-mer frequency, TF over GST control)"
same,binding signal,ELK3,"1.16 fold enrichment (6-mer frequency, TF over GST control)"
same,binding signal,FEV,"1.04 fold enrichment (6-mer frequency, TF over GST control)"
same,binding signal,ETV5,"1.15 fold enrichment (6-mer frequency, TF over GST control)"
same,binding signal,HSF1,"1.03 fold enrichment (6-mer frequency, TF over GST control)"
same,binding signal,SPIC,"1.19 fold enrichment (6-mer frequency, TF over GST control)"
same,binding signal,ELF4,"1.13 fold enrichment (6-mer frequency, TF over GST control)"
same,binding signal,ELK4,"1.07 fold enrichment (6-mer frequency, TF over GST control)"
same,binding signal,ETV2,"1.12 fold enrichment (6-mer frequency, TF over GST control)"
same,binding signal,ELF3,"1.24 fold enrichment (6-mer frequency, TF over GST control)"
same,binding signal,CRX,"1.07 fold enrichment (6-mer frequency, TF over GST control)"
same,binding signal,ETV1,"1.19 fold enrichment (6-mer frequency, TF over GST control)"
